MLLE-PAM2 inh: inhibitors of microRNA-mediated deadenylation, human PABP1 MLLE binding. GST-MLLE / FITC-PAM2 fluorescence polarization. 0.36% of 360,000 active. AID 588489. inhibition, % at 20 µM. P11940; in the data active means inhibition above about 35%, passing the limit was not always enough
Target sequence (P11940 whole entry, looked up): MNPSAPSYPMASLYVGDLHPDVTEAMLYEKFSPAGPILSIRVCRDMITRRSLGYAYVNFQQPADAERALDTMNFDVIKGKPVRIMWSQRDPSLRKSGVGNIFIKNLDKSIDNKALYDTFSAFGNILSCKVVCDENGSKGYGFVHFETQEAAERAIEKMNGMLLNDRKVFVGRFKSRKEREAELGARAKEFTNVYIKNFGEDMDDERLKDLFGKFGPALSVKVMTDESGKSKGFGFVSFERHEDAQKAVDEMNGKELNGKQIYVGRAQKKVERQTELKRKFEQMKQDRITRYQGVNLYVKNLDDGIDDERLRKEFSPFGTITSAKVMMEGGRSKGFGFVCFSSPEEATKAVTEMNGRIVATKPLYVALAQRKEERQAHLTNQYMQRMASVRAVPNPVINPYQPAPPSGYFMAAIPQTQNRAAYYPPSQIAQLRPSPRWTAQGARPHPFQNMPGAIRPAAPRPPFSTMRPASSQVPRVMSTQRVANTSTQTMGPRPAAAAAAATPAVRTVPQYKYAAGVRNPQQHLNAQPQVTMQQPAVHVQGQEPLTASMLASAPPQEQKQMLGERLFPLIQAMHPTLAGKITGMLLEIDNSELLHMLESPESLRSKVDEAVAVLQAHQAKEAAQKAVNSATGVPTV
SUMO HTRF inh: SUMOylation inhibition; P63279; HTRF SUMOylation assay, SAE1/SAE2 + UBC9, in vitro; inhibition, % at 35 µM; 0.36% of 290,000 active; in the data active means inhibition above about 50%, passing the limit was not always enough; inconclusive means no clear call, values can overlap the other calls
Efflux pump mplx: inhibitors of Candida antifungal efflux pumps expressed in yeast; AID 485275; 0.44% of 330,000 active; inhibition, % at 10 µM; S. cerevisiae Candida pump triplex, Nile Red efflux;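 active means plate passing quality check with inhibition over a set limit, or well fluorescence over plate mean plus 4 SD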;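 further: Nile Red retained in pooled yeast measured as flow cytometry median fluorescence; higher means more Nile Red kept so more efflux inhibition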
ALR inh: inhibitors of human sulfhydryl oxidase ALR; P55789; purified ALR, DTT oxidation, H2O2 HRP-luminol luminescence; inhibition, % (concentration not given with the values); 3.8% of 290,000 active; AID 485317;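 active means mean replicate inhibition above about 79%, with every replicate also reaching it, limit read from the data; inconclusive means only one of the two criteria met; inactive means mean below limit and not every replicate reaching it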
PABP polyA inh: blocks human PABP binding to poly(A) RNA. P11940. fluorescence polarization. inhibition, % at 35 µM. 1% of 290,000 active;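 further: calls also rest on retests at 20 µM and on dose response follow-up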
eIF4H inh: inhibitors of RNA binding by human eIF4H | AID 2012 | inhibition, % at 35 µM | Q15056 | eIF4H fluorescence polarization binding assay | 0.94% of 290,000 active;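 further: calls also rest on retests at 20 µM and on dose response follow-up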
Numbers stand for hits; - = inactive; ? = inconclusive; . = no result given; + = active, no number. A selection: hits, their analogues and other compounds. The true share with any hit is near 4.7%. Unless noted, how the calls were made is not given here.

SMILES | MLLE-PAM2 inh | SUMO HTRF inh | Efflux pump mplx | ALR inh | PABP polyA inh | eIF4H inh
Cc1cc(C)c2sc(N)nc2c1 | - | - | - | - | - | -
COc1ccccc1N=c1oc2c(OC)cccc2cc1C(=O)NCc1ccco1 | - | - | - | 86 | - | -
CCc1nnc2n1N=C(c1ccc(Br)cc1)CS2 | - | - | - | - | - | -
COCCN(C(=O)CSc1ccc2c(c1)OCCO2)c1c(N)n(CC(C)C)c(=O)[nH]c1=O | 42.4 | . | - | 94.3 | . | .
O=C(CSc1nnc(CNC(=O)c2c(F)cccc2Cl)o1)Nc1ccccc1 | - | - | - | - | - | -
CCOC(=O)CCCNC(=O)CCNC(=O)c1ccc(OCC)cc1 | - | - | - | - | 116 | +
O=C(NCc1ccc(F)cc1)c1c2c(nc3ccccc13)CCN(Cc1ccccc1)C2 | - | - | - | - | 56 | +
Cc1ccc(-n2c(SCc3cc(=O)n4ccsc4n3)nnc2-c2cccnc2)c(C)c1 | - | - | - | - | - | 60
N#Cc1ccc(/C=C/C(=O)c2ccco2)cc1 | - | - | - | - | - | -
CC(=O)c1ccc(S(=O)(=O)Nc2cccc(-n3cnnn3)c2)cc1 | - | - | - | - | 41 | 98
C#CCOC(=O)CCCC(=O)NCCCCCCCC | - | - | - | - | - | -
COc1ccccc1/C=C/C(=O)NCC(=O)N/N=C/c1ccc2c(c1)OCO2 | - | - | - | 88 | - | -
O=C(C1CCC(CNc2c(N3CCCCC3)c(=O)c2=O)CC1)N1CCCCC1 (stereo not given) | - | - | - | - | - | -
COc1ccc(N2Cc3cccc(C(=O)NC(C)CCc4ccco4)c3C2=O)cc1 (stereo not given) | - | - | - | 98 | 36 | 88
CCOc1ccc(/C=N\NC(=O)CC(=O)NCCc2ccccc2)cc1 | - | - | - | - | - | -
CC(CSc1nc2ccccc2s1)Cn1c(N2CCCC2)nc2c1c(=O)[nH]c(=O)n2C (stereo not given) | - | - | - | 98 | - | -
CN(C(=O)CCNC(=O)Cn1cnc2ccccc2c1=O)c1ccccc1F | - | - | - | - | - | -
Cc1cccc(NC2(C(F)(F)F)N=C3SCCN3C2=O)n1 (stereo not given) | 40 | - | - | - | - | -
CN(C)c1ccc(NC(=O)CN2CCN(S(=O)(=O)c3cc(Cl)ccc3Cl)CC2)cc1 | - | - | - | 98.8 | - | -
Cc1ccc2c(c1)C1C=CCC1C(C(=O)O)N2 (stereo not given) | . | 60.0 | - | - | - | -
CCCc1cc(=O)[nH]c(SCC(=O)N2CCN(c3ccccc3)CC2)n1 | - | - | - | - | - | -
Cc1ccccc1NC(NC(=O)c1cccnc1)C(Cl)(Cl)Cl (stereo not given) | - | - | - | - | - | -
Cc1ccc(-c2nnn(CC(=O)N(CC3CCCO3)C(C(=O)NC(C)(C)C)c3ccc(F)cc3)n2)o1 (stereo not given) | - | - | - | 99 | - | -
CC(=O)NNC(=O)c1cc2c3ccccc3n(C)c2s1 | - | - | - | - | - | -
CC1C(c2ccccc2)N(C)C(c2ccccc2)C(C)C1(O)C#Cc1ccccc1 (stereo not given) | - | - | - | - | - | -
SMILES | MLLE-PAM2 inh | SUMO HTRF inh | Efflux pump mplx | ALR inh | PABP polyA inh | eIF4H inh
CC(C)OCCCNC(=O)c1cccc2c1C(=O)c1ccc(Cl)cc1S2(=O)=O | - | . | - | - | . | .
CCOC(=O)C1(C(=O)OCC)C(C)CC(=O)N1c1ccccc1OC (stereo not given) | - | . | . | . | . | .
COc1ccc(-c2cc3ccccc3n2CC(O)CN2CCC(C)CC2)cc1 (stereo not given) | - | - | - | . | - | ?
C=CCOc1ccccc1C1C2=C(CC(C)(C)CC2=O)Nc2c1c(=O)n(C)c(=O)n2C (stereo not given) | - | - | - | - | - | -
CCCN(CC1CC1)c1cc2c(c3c1ccn3C)C1CCC2O1 (stereo not given) | - | . | . | . | . | .
CN(C)c1ccc(/C=C2\CCCCC2=O)cc1 | - | - | - | 91.5 | - | -
Cc1cc(C=O)c(C)n1-c1cccc(C(=O)O)c1 | - | - | - | - | - | 80
COC(=O)c1ccc(Sc2ccc(C)cc2)c(N)c1 | - | - | - | - | - | -
COCCCNC(=S)NNC(=S)Nc1cccc(Cl)c1 | - | - | - | 78 | - | -
COc1cccc(/C=C2\SC(=S)N(CCCC(=O)NC3=NCCS3)C2=O)c1 | - | - | - | - | 23 | -
Cc1ccc(NC(=S)NNC(=O)c2nn(C)c(C)c2Cl)cc1 | - | - | - | 89.6 | - | -
Cc1ccccc1NC(=O)CSC(N)=O | - | - | - | . | - | -
COc1ccc(C2Nc3ccccc3NC3=C2C(=O)CC(C)(C)C3)cc1O (stereo not given) | - | - | - | . | ? | ?
Cc1cc(N2CCN(c3ccccc3)CC2)n2ncnc2n1 | - | - | - | 98 | - | -
O=C1c2cccc3cc([N+](=O)[O-])cc(c23)C(=O)N1CCN1CCCC1 | 50.1 | - | . | . | - | -
Cc1nnc(Nc2ccc3c(c2)OCO3)c2ccccc12 | - | - | - | 88.2 | - | -
CN(c1ccccc1)S(=O)(=O)c1cccc(NC(=O)CN2C(=O)NC3(CCCC3)C2=O)c1 | - | . | . | . | . | .
Cc1ccc2nc(NC(=O)CSc3nc4c(c(=O)n3C)SC(C)C4)sc2c1 (stereo not given) | - | - | - | 99 | - | -
Cn1c(=O)[nH]c(=O)c2c1nc(N1CCCCC1)n2CCCSc1nnnn1-c1ccccc1 | - | - | - | - | 50 | +
CC(Oc1ccccc1)C(=O)N1CCN=C1SCc1ccc(F)cc1 (stereo not given) | - | - | - | 96.3 | - | -
COc1ccc(-c2nnc(CSc3ncnc4sc5c(c34)CCC5)o2)cc1OC | - | - | . | . | 6.7 | 53
CCOc1ccc2nc(NCCO)[nH]c2c1 | - | - | - | - | - | -
CN1OC[C@@H]2CN[C@H](c3cccc(-c4ccc(C#N)cc4)c3)C[C@@H]21 | - | . | . | . | . | .
Fc1ccc(NCc2nnc3n2CCCCC3)cc1 | - | - | - | - | - | -
CC1CCCC(NC(=O)COC(=O)CCc2ccccc2)C1C (stereo not given) | - | - | - | - | - | -
SMILES | MLLE-PAM2 inh | SUMO HTRF inh | Efflux pump mplx | ALR inh | PABP polyA inh | eIF4H inh
O=C1CSC(=S)N1/N=C/c1ccc(O)c(O)c1O | - | ? | - | . | 74.5 | 80.4
Cc1nc(NC(=O)CN2CCCCC2)sc1C(=O)N(C)C | - | - | - | - | - | -
CSc1ccc(/C=C/C(=O)c2c(O)cc(C)oc2=O)cc1 | - | - | - | 98 | - | -
CN(C)S(=O)(=O)c1ccc(C(=O)N2CCN=C2SCc2ccccc2)cc1 | - | - | - | - | - | -
CCc1cccc(C)c1NC(=O)CSc1nc(C)c(C)o1 | - | - | - | - | - | -
O=C(O)c1[nH]c2ccccc2c1-c1ccccc1 | - | - | - | 98.0 | - | -
Nc1ncnc2c1ncn2[C@@H]1O[C@H](C(=O)Nc2ccc(Oc3ccccc3)nc2)[C@@H](O)[C@H]1O | - | . | . | . | . | .
CCN(CC)c1ccc(C(=O)OCC(=O)N(C(C)C)C(C)C)cc1 | - | - | - | - | - | -
